From PubChem
CRFR2-BP antag: CRF-BP/CRF-R2 complex antagonism; HEK293 CRF-R2/CRF-BP, CRF-induced calcium fluorescence; inhibition, % at 11.8 µM; hit rate 0.59% among 350,000; AID 588475;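 active means inhibition of the ligand-induced calcium signal above about 50% at the single tested concentration, limit read from the data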
PHOSPHO1 inh: blocks human PHOSPHO1 phosphatase activity. recombinant PHOSPHO1, absorbance phosphatase assay. inhibition, % at 13.3 µM. hit rate 1.1% among 290,000. AID 1565; in the data active means inhibition above about 60%
Target sequence (Q8TCT1 whole entry, looked up): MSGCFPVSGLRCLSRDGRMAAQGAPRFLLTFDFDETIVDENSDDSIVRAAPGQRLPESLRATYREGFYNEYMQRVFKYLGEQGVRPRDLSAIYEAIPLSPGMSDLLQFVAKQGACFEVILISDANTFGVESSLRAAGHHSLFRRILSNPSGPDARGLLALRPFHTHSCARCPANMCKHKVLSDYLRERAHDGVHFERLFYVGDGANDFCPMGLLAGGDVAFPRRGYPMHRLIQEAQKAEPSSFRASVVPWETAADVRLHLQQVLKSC
MLLE-PAM2 inh: inhibitors of microRNA-mediated deadenylation, human PABP1 MLLE binding; GST-MLLE / FITC-PAM2 fluorescence polarization; inhibition, % at 20 µM; hit rate 0.36% among 360,000; AID 588489; in the data active means inhibition above about 35%, passing the limit was not always enough;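 further: plate controls were DMSO wells with GST-MLLE for no effect and wells lacking GST-MLLE protein for full effect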
eIF4H inh: inhibitors of RNA binding by human eIF4H. AID 2012. eIF4H fluorescence polarization binding assay. inhibition, % at 35 µM. Q15056. hit rate 0.94% among 290,000;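 further: calls also rest on retests at 20 µM and on dose response follow-up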
PABP polyA inh: blocks human PABP binding to poly(A) RNA; hit rate 1% among 290,000; inhibition, % at 35 µM; P11940; fluorescence polarization;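 further: calls also rest on retests at 20 µM and on dose response follow-up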
Numbers without * were called inactive; ? = inconclusive; nt = no result shown; + = active, no number. Hits are enriched below; roughly 2.6% of the tested compounds scored in any of these assays. Unless noted, how the calls were made is not given here.

SMILES | CRFR2-BP antag | PHOSPHO1 inh | MLLE-PAM2 inh | eIF4H inh | PABP polyA inh
CCCS(=O)(=O)NC(=O)C1(C)CCN(C(=O)c2ccc3ccccc3n2)C1 (centres undefined) | nt | nt | -3 | nt | nt
C[N+]1(CC2COC3(CCCCC3)O2)CCCC1 (centres undefined) | -1 | -2 | -112 | 9 | -7
O=C1CC(SCCc2nc3ccccc3[nH]2)C(=O)N1c1ccc(F)cc1 (centres undefined) | 8 | 38 | 36 | 1 | 8
CN1c2ccccc2N(C)C1(C)c1ccccc1 | -2 | 11 | 13 | 67* | 12*
CC(=O)Nc1ccc(OCC[n+]2cccc(C(N)=O)c2)cc1 | 61* | 36 | 4 | -3 | 38
CCn1c(-c2ccc(OC)c(OC)c2)n[nH]c1=S | 8 | 5 | -18 | -9 | -16
Cc1nc(C(F)(F)F)ccc1C(=O)N1CCCC(C(=O)O)CC1 (centres undefined) | nt | nt | -8 | nt | nt
COc1ccc(-c2nnc(SCC(=O)N3CCN(c4ccccc4)CC3)o2)cc1OC | -11 | 11 | -3 | 4 | -9
O=C(COc1ccccc1)Nc1nc(-c2cccnc2)cs1 | -4 | nt | 6 | nt | nt
CN(c1ccc(OCC(=O)OCC(=O)Nc2ccccc2)cc1)S(=O)(=O)c1cccs1 | -1 | -9 | 3 | + | 74*
CCCCc1c(C)nc2cc(-c3ccco3)[nH]n2c1=O | 8 | 29 | 10 | -8 | 4
Cc1ccc(C2=NN(C(=O)c3cccs3)C(c3ccccc3O)C2)cc1 (centres undefined) | 75* | 28 | -4 | -11 | -7
CC(CS(=O)(=O)c1ccc2c(c1)NC(=O)CS2)C(=O)N1CCN(c2cccc(Cl)c2)CC1 (centres undefined) | -26 | 43 | -28 | 74* | 34*
Cc1cc(Cl)ccc1NC(=S)Nc1cccnc1 | -3 | 44 | 38* | 1 | -1
Cc1ccc(NC(=O)Nc2nnc(CSCCOc3ccc(Cl)cc3)s2)cc1 | -30 | -2 | -30 | 84 | +
COC(=O)c1ccc(NC(=S)NC(=O)C2CCC2)cc1 | -12 | 9 | 26 | 0 | -6
COC(=O)c1ccccc1OCc1cc(=O)oc2ccc(C)cc12 | nt | nt | 21 | nt | nt
CCOc1ccc2c(c1)-c1c(ssc1=S)C(C)(C)N2C(=O)CSC1=NCCS1 | 35 | -14 | 46* | 1 | 1
CCNC(=O)C1(C)CCN(C(=O)CCc2ccccc2)C1 (centres undefined) | nt | nt | -6 | nt | nt
O=C(c1coc(=O)c(Br)c1)N1CCCc2ccccc21 | 17 | 23 | -18 | 67* | 98*
CCN(CC)S(=O)(=O)c1cc(OC)c(C)cc1C | 69* | 15 | -2 | -6 | -6
COc1ccc2c(c1)c(CC(=O)Nc1ccc(C(C)=O)cc1)c(C)n2C(=O)c1ccc(Cl)cc1 | 16 | 7 | -10 | 53* | +
COc1cc(OC)cc(C(=O)OCC(=O)Nc2nnc(-c3ccccc3)o2)c1 | 14 | nt | 8 | nt | nt
CCOc1cc(-c2cc(-c3ccc(C)cc3)nc(N)c2C#N)ccc1O | -3 | -15 | -40 | 58* | 74*
CN(C)c1cccc(C(=O)OCc2cc(=O)oc3cc(O)ccc23)c1 | -8 | -6 | 1 | 88* | 70*
SMILES | CRFR2-BP antag | PHOSPHO1 inh | MLLE-PAM2 inh | eIF4H inh | PABP polyA inh
O=C(COC(=O)c1cncc(Br)c1)Nc1nnc(-c2ccccc2)o1 | -5 | 25 | -11 | 70* | 33
c1coc(-c2nnc(-c3ccco3)nn2)c1 | -9 | 10 | 38* | 99* | 76*
Cc1ccccc1OC1(C)CCN(Cc2ccc(-c3ccccn3)cc2)C1 (centres undefined) | nt | nt | -13 | nt | nt
CCCNC(=O)C1(C)CCN(C(=O)c2cccc(C(F)(F)F)c2)C1 (centres undefined) | nt | nt | -1 | nt | nt
Cc1ccc(-n2c(C)cc(C(=O)CN3CCOCC3)c2C)cc1 | 2 | 40 | 7 | -6 | 0
N#Cc1c(-c2ccccc2Cl)noc1/C=C/Nc1ccc(C(=O)O)cc1 | -30 | -110 | -11 | 52* | +
COc1ccc(CCNC(=O)C(C)Sc2ccccc2)cc1OC (centres undefined) | 29 | 60* | -1 | -9 | 2
COC(=O)C(NNc1ccccc1)(NC(=O)c1cccc(F)c1)C(F)(F)F (centres undefined) | 7 | 99* | -19 | 2 | 3
S=c1[nH]nc(-c2cccc(Cl)c2)n1Cc1ccccc1 | 4 | 69* | -72 | -2 | 54
CC1=C(C(=O)N(C(C)C)C(C)C)CC(CC(=O)NCc2ccco2)C(=O)N1Cc1ccc(C(C)(C)C)cc1 (centres undefined) | nt | nt | -12 | nt | nt
O=C(O)C(O)c1ccccc1 (centres undefined) | 3 | 24 | -7 | -8 | 7
CC(=O)OCC1OC(n2c(S)c(C#N)c(-c3ccccc3)c(C#N)c2=O)C(OC(C)=O)C(OC(C)=O)C1OC(C)=O (centres undefined) | -7 | nt | -28 | nt | nt
CCC(C)NC(=O)CSc1nc2ccccc2c(=O)n1CCCC(=O)NCC1CCCO1 (centres undefined) | 51* | 10 | 0 | 2 | -12
O=C(CCc1ccc(O)c(O)c1)N/N=C/c1cc2c(cc1[N+](=O)[O-])OCO2 | 16 | 18 | 15 | 94* | 61*
CC(C)=CCN1CCN(Cc2cccn2-c2ncccn2)CC1CCO (centres undefined) | -1 | 2 | -1 | 12 | 4
CC(C)c1cc(C(F)(F)F)nc(NNc2nc(C(C)C)cc(C(F)(F)F)n2)n1 | 54* | nt | -6 | nt | nt
CCN(c1cccc(C)c1)S(=O)(=O)c1ccc(-c2cc(C)no2)s1 | 11 | 44 | -4 | 88* | 34
CCn1nc(C)c(NC(=O)/C=C/c2ccc(OC)c(COc3ccc(Cl)cc3Br)c2)c1C | 4 | 4 | 3 | 0 | 0
O=C(CSc1nnc(-c2ccccn2)n1Cc1ccco1)c1ccc(Cl)cc1 | 7 | 80* | -51 | 4 | -4
O=C(CNC(=S)N(CCCN1CCOCC1)Cc1cccs1)NC1CCCCC1 | -1 | 24 | -111 | 3 | 1
Cn1cccc1C(=O)NCCc1ccccc1 | -4 | 24 | -38 | -1 | 4
COC(=O)CNC(=O)CN1c2cccc3cccc(c23)S1(=O)=O | 4 | -31 | -7 | ? | 58*
C[C@]1(O)CC(=O)C=C[C@H]1Nc1ccccc1 | 14 | nt | -14 | nt | nt
CCCc1nc2ccccc2c(C(=O)OC2CCOC2=O)c1CC (centres undefined) | 3 | 66* | -18 | -2 | 1
CC(=O)c1cccc(CN2CCN(Cc3ccc(F)cc3)C(CCO)C2)c1 (centres undefined) | 0 | 60* | 4 | -6 | 10
O=C1c2ccccc2C(=O)N1/N=C/c1ccc(O)c(O)c1O | 2 | 30 | 33 | 98* | 68*
CC(C)/C=C/C(=O)N1CCC(N2CCC(C(=O)NCc3ccccn3)CC2)CC1 | -3 | 70* | 17 | 47 | 20
Cc1cccc2c(CCNC(=O)c3ccc([N+](=O)[O-])cc3)c[nH]c12 | 57* | 11 | 3 | -4 | -14
